What is called inhibition is the drop in the measured response relative to a control, in per cent.

The values below come from PubChem BioAssay.

Assay [1] is described as follows: inhibitors of TNFa-induced NFkB p65 translocation, primary screen, imaging, HUVEC, MLSMR starter and 10KST1 sets (AID 438;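 active = inhibition above 20% together with a positive visual image hit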;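 note: compound added about 3h40 before a 20 min TNFalpha stimulation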;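 for inhibition: signal is the nuclear over cytoplasmic p65 intensity ratio per well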). Conditions: HUVEC TNFa-induced p65 nuclear translocation; cell count: measured here: nuclei count (cytotoxicity indicator), at 2.08 µM; inhibition: at 2 µM, stronger effect = higher value, 0% TNFa-plus-vehicle, 100% no-TNFa wells.
Assay [2] is described as follows: inhibitors of mutant huntingtin aggregation, primary screen, imaging, exon1htt(103Q)mCFP cells, high-content imaging (AID 483;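 active = visual image review flags a hit and inhibition of aggregation exceeds 20%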;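 note: compound exposure lasted 3 days before fixation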;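 for nuclei count: percent of the per-plate median nuclei count of sample wells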). As to conditions: exon1htt(103Q)mCFP cell line, aggregate imaging, at 2 µM; inhibition of aggregation: stronger effect = higher value; nuclei count: measured here: cell count, toxicity.
A short description of assay [3]: inhibitors of E-selectin induction by TNFa, primary screen, imaging, HUVEC, immunofluorescence, MLSMR starter and 10KST1 sets (AID 487;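 active = visually confirmed hit in the image check and inhibition above 20%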;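 for inhibition: signal is fraction of cell area covered by stained E-selectin grains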;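 for nuclei count: 100% = median nuclei count of all wells on the same plate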). As to conditions: HUVEC TNFalpha-induced E-selectin immunofluorescence imaging, at 2 µM; inhibition: stronger effect = higher value; nuclei count: measured here: cell number, toxicity.
The target of assay [4] is Voltage-gated potassium channel subunit beta-2 (Rattus norvegicus) (UniProt P62483). The assay can be described thus: KvBeta enzyme negative modulators, primary screen, biochemical, NADPH fluorescence (AID 622;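 active = fluorescence slope higher than the sample average by over 3 SD, cut at about -0.22 in these data, passing the limit was not always enough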;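 note: slope of raw intensity against log time taken from 70 to 1610 s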). As to conditions: recombinant KvBeta, 4-cyanobenzaldehyde reduction, at 10 µM, stronger effect = higher value.
Assay [5] shares this target. The assay can be described thus: KvBeta positive modulators, primary screen, biochemical, NADPH fluorescence (AID 623;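 active = NADPH fluorescence slope more negative than the mean of all samples by about 3 SD, 99.7% confidence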;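 note: fluorescence intensity change per second fitted from 20 to 320 s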). As to conditions: Recombinant KvBeta, NADPH fluorescence decrease slope, 10 min; at 10 µM; stronger effect = lower value.
Assay [6] deals with Alpha-2C adrenergic receptor (Homo sapiens) (UniProt P18825). Kind of assay: modulators of alpha2C/GIRK thallium flux, primary screen, cell-based, HEK293 alpha2C/GIRK1/2 (AID 624).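 Note: slope of fluorescence ratio to pre-addition baseline per second over 15 to 24 s.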 As to conditions: thallium flux BTC fluorescence, at 10 µM, actives lie on both sides.
Assay [7] is described as follows: inhibitors of Sendai virus-induced IRF3 signaling, primary screen, TLR/RLR signaling modifier project, cell-based, Sendai virus stimulus, luciferase, 10K MLSCN set (AID 602276;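 active = inhibition at or above 50% at 10 µM; inactive = inhibition below 50%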;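 note: firefly luciferase from ISG56 promoter only with Renilla not read in this screen; 0% = Sendai virus plus DMSO and 100% = medium plus DMSO without virus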). As to conditions: HEK293 RL24 IRF3 luciferase reporter, at 10 µM, stronger effect = higher value. (In a reporter assay the amount or activity of a reporter protein is the signal.)
Assay [8] is described as follows: inhibitors of poly I:C-induced TLR3 signaling, primary screen, cell-based, poly I:C stimulus, luciferase, 10K MLSCN set (AID 602277;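 active = inhibition of the reporter signal at or above 50%; inactive = inhibition below 50%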). Conditions: HEK293-TLR3 RL24 IRF3 luciferase reporter, at 10 µM, stronger effect = higher value.

Activity calls are given as the source filed them.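 Rule for the calls, unless noted: active = fluorescence slope after compound addition differing from the mean of all screened samples at 99.7% confidence, in either direction; inactive = the rest.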

Chain of Voltage-gated potassium channel subunit beta-2 (Rattus norvegicus) (P62483 whole entry, looked up): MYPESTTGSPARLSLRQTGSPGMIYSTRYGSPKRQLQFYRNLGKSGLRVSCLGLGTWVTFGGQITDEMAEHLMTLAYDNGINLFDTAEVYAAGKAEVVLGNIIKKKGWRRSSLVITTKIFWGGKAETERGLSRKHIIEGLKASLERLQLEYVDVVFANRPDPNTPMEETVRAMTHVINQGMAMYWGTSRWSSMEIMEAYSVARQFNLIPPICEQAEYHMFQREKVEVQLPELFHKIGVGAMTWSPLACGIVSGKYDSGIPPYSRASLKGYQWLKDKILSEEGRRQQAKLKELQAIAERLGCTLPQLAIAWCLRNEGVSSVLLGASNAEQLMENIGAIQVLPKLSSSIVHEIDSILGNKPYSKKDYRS
Chain of Alpha-2C adrenergic receptor (Homo sapiens) (P18825 whole entry, looked up): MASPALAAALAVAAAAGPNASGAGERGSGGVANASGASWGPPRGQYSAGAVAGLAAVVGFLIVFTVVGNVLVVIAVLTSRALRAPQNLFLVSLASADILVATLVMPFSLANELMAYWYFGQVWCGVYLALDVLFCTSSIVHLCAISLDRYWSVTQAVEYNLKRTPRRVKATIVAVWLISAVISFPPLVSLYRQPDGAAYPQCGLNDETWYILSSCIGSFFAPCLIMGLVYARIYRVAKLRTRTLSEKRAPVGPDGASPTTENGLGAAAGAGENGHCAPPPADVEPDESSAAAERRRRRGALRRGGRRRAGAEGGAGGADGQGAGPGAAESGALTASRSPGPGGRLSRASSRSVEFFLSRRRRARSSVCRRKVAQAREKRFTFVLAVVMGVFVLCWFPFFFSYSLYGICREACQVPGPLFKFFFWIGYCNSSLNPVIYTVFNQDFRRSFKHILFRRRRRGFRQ

Regarding `Nn1c(SCC(=O)Nc2ccc(Oc3ccccc3)cc2)nnc1C1CC1`, the cell count in assay [1] was found to be 331. The inhibition was -12.3% (inactive) in assay [1], -57.3% (inactive) in assay [3], -8.58% (inactive) in assay [7] and -16% (inactive) in assay [8]. For the same compound, the inhibition of aggregation in assay [2] is 17.5% (inactive). For the same compound, the results for the nuclei count in assay [2] and in assay [3] were 91.2% and 132%, respectively. Further, the fluorescence slope in assay [4] was -0.378 (inactive). In addition, the NADPH fluorescence slope in assay [5] is 1.7e-05 (inactive). The slope in assay [6] was 0.00645 (inactive).
On to `COC(=O)c1cccc(NC(=O)CSc2nnc(COc3ccccc3)n2C)c1`, for which the cell count in assay [1] is 671. The inhibition in assay [1] was -5.4% (inactive); in assay [3] it was -88% (inactive); in assay [7] it was 11.9% (inactive); in assay [8] it was 14% (inactive). In addition, the inhibition of aggregation in assay [2] was -2.2% (inactive). The values for the nuclei count in assay [2] and in assay [3] were 101% and 135%, respectively. Moreover, the fluorescence slope in assay [4] is -0.436 (inactive). Also, the NADPH fluorescence slope in assay [5] is -4.3e-05 (inactive). In addition, the slope in assay [6] was 0.00598 (inactive).
`Cn1c(=O)c2c(nc(SCCOc3ccc4ccc(=O)oc4c3)n2C)n(C)c1=O`: the cell count in assay [1] came to 581. The inhibition is 3.3% (inactive) in assay [1], -34.8% (inactive) in assay [3], 5.44% (inactive) in assay [7] and 23.8% (inactive) in assay [8]. Further, the inhibition of aggregation in assay [2] is 7.2% (inactive). Also, the nuclei count in assay [2] was 107%; in assay [3] it was 95.1%. The fluorescence slope in assay [4] is -0.53 (inactive). Besides, the NADPH fluorescence slope in assay [5] is -3.8e-05 (inactive). Moreover, the slope in assay [6] is 0.00534 (inactive).
On to `O=C(CN1CCC(NC(=O)c2ccc(F)cc2)CC1)NCc1ccccc1F`, for which the cell count in assay [1] worked out at 435. In addition, the inhibition in assay [1] was 4.6% (inactive); in assay [3], -192% (inactive); in assay [7], 10.1% (inactive); in assay [8], 23.8% (inactive). Also, the inhibition of aggregation in assay [2] was -0.1% (inactive). Moreover, the nuclei count in assay [2] was 101%; in assay [3] it was 110%. Moreover, the fluorescence slope in assay [4] is -0.438 (inactive). In addition, the NADPH fluorescence slope in assay [5] is -6.6e-06 (inactive). In assay [6], the slope was 0.00564 (inactive).
On to `COc1cc2c(c(OC)c1)C(c1ccncc1)CC(=O)N2` (centres undefined), for which, in assay [1], the cell count is 624. The inhibition is -11.6% (inactive) in assay [1], -42.5% (inactive) in assay [3], -9.07% (inactive) in assay [7] and 3.48% (inactive) in assay [8]. Besides, the inhibition of aggregation in assay [2] was -25.7% (inactive). Besides, the nuclei count in assay [2] was found to be 111%; in assay [3], 116%. Besides, the fluorescence slope in assay [4] is -0.565 (inactive). Besides, in assay [5], the NADPH fluorescence slope was -2.7e-06 (inactive). Further, the slope in assay [6] was 0.0063 (inactive).
As to `COc1cc(C2NC(=O)NC(C)=C2C(=O)OCC2CCCO2)ccc1O` (centres undefined), the cell count in assay [1] was determined as 401. The inhibition is 1.8% (inactive) in assay [1], -105% (inactive) in assay [3], 1.44% (inactive) in assay [7] and 24.7% (inactive) in assay [8]. Also, the inhibition of aggregation in assay [2] is -5.3% (inactive). In addition, the values for the nuclei count in assay [2] and in assay [3] were 112% and 114%, respectively. In addition, the fluorescence slope in assay [4] was -0.489 (inactive). Further, the NADPH fluorescence slope in assay [5] is -3.4e-05 (inactive). For the same compound, the slope in assay [6] was 0.00604 (inactive).
With `CN(C)C(=O)Cn1c(SCC(=O)NC2CCCCC2)nc2ccccc21`, the cell count in assay [1] amounted to 685. The inhibition is -3.1% (inactive) in assay [1], -68.3% (inactive) in assay [3], 5.56% (inactive) in assay [7] and 31.7% (inactive) in assay [8]. Moreover, the inhibition of aggregation in assay [2] was -19.2% (inactive). Further, the nuclei count in assay [2] is 112%; in assay [3], 146%. In addition, the fluorescence slope in assay [4] is -0.41 (inactive). For the same compound, the NADPH fluorescence slope in assay [5] was 6.1e-06 (inactive). Also, the slope in assay [6] is 0.00698 (inactive).
With `COc1ccccc1N1CCN(c2cc(=O)n(Cc3ccc(F)cc3)c(=O)[nH]2)CC1`, the cell count in assay [1] was found to be 503. Further, the inhibition is -2.8% (inactive) in assay [1], 11.7% (inactive) in assay [3], 17.1% (inactive) in assay [7] and 29.3% (inactive) in assay [8]. Besides, the inhibition of aggregation in assay [2] is 2% (inactive). Besides, the nuclei count in assay [2] is 44%; in assay [3], 106%. Further, the fluorescence slope in assay [4] is -0.569 (inactive). Further, in assay [5], the NADPH fluorescence slope is -3.7e-05 (inactive). For the same compound, in assay [6], the slope is 0.00657 (inactive).
Turning to `CC(C)C(C(=O)Nc1ccc2c(c1)OCCO2)N1C(=O)c2ccccc2C1=O` (centres undefined), in assay [1], the cell count came to 552. In addition, the inhibition is -4.3% (inactive) in assay [1], -63.7% (inactive) in assay [3], 2.16% (inactive) in assay [7] and 12.8% (inactive) in assay [8]. The inhibition of aggregation in assay [2] was 7% (inactive). Further, the nuclei count in assay [2] was 104%; in assay [3] it was 147%. In assay [4], the fluorescence slope is -0.3 (inactive). Further, the NADPH fluorescence slope in assay [5] was 1.8e-07 (inactive). In addition, the slope in assay [6] is 0.00511 (inactive).
Consider `O=C(NCC(c1cccnc1)N1CCOCC1)c1ccco1` (centres undefined), for which the cell count in assay [1] was determined as 453. The inhibition is 2.4% (inactive) in assay [1], -42.3% (inactive) in assay [3], 15.9% (inactive) in assay [7] and 31% (inactive) in assay [8]. In addition, in assay [2], the inhibition of aggregation was -3.5% (inactive). The nuclei count came to 100% in assay [2] and 129% in assay [3]. Also, the fluorescence slope in assay [4] is -0.336 (inactive). The NADPH fluorescence slope in assay [5] was 3.2e-06 (inactive). Moreover, the slope in assay [6] is 0.00285 (inactive).
As for `Cc1ccc(S(=O)(=O)N2CCOCC2)cc1C(=O)Nc1nc(-c2cccnc2)cs1`, the cell count in assay [1] was found to be 294. Moreover, the inhibition in assay [1] is 10.3% (inactive); in assay [3] it was -22.3% (inactive); in assay [7] it was 7.72% (inactive); in assay [8], 15.3% (inactive). In assay [2], the inhibition of aggregation was -1.2% (inactive). Also, the results for the nuclei count in assay [2] and in assay [3] were 99.3% and 100%, respectively. The fluorescence slope in assay [4] was -0.527 (inactive). For the same compound, the NADPH fluorescence slope in assay [5] was 2.5e-05 (inactive). For the same compound, the slope in assay [6] is 0.00585 (inactive).
In the case of `COCCn1nnnc1CN(Cc1cccnc1)Cc1cc2cc(OC)ccc2[nH]c1=O`, in assay [1], the cell count is 670. The inhibition in assay [1] was -10.6% (inactive); in assay [3], -11.6% (inactive); in assay [7], 14.3% (inactive); in assay [8], 25.2% (inactive). Also, in assay [2], the inhibition of aggregation is -13.1% (inactive). Besides, the nuclei count worked out at 122% in assay [2] and 107% in assay [3]. Also, the fluorescence slope in assay [4] is -0.605 (inactive). The NADPH fluorescence slope in assay [5] was -3.4e-05 (inactive). For the same compound, the slope in assay [6] was 0.00315 (inactive).
On to `CCN(CC)CCNC(=O)c1ccc(CS(=O)(=O)c2ccc(Br)cc2)o1`, for which the cell count in assay [1] is 655. The inhibition in assay [1] is 11.2% (inactive); in assay [3] it was 21.7% (inactive); in assay [7], 7.79% (inactive); in assay [8], 25.7% (inactive). Further, the inhibition of aggregation in assay [2] is -11.8% (inactive). Also, the nuclei count in assay [2] came out at 103%; in assay [3], 117%. Further, the fluorescence slope in assay [4] is -0.611 (inactive). The NADPH fluorescence slope in assay [5] was -3.9e-05 (inactive). Also, in assay [6], the slope was 0.00568 (inactive).
`CC(C)CC(c1nnnn1CC1CCCO1)N1CCN(Cc2ccc3c(c2)OCO3)CC1` (centres undefined): the cell count in assay [1] came out at 474. Further, the inhibition in assay [1] was 1% (inactive); in assay [3], -21.2% (inactive); in assay [7], -28.6% (inactive); in assay [8] it was 25% (inactive). In addition, the inhibition of aggregation in assay [2] was -18.9% (inactive). Also, the nuclei count in assay [2] was determined as 129%; in assay [3] it was 111%. For the same compound, the fluorescence slope in assay [4] was -0.472 (inactive). Besides, in assay [5], the NADPH fluorescence slope was -3.8e-05 (inactive). Also, the slope in assay [6] is 0.00652 (inactive).
